RGS7-Gao reg: human RGS7-Galphao interaction regulation. P09471. AID 1439. 0.35% of 220,000 active. binding response (% of control), % at 10 µM. Multiplexed bead flow cytometry, RGS7-Galphao binding; actives lie on both sides; in the data active = binding response below about 49% or above about 150%; inconclusive = no clear call, values can overlap the other calls; inactive = in between;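 also: fluorescent Galphao held in activated GDP-AlF4 state binding bead-coupled RGS7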
Target sequence (P09471 whole entry, looked up): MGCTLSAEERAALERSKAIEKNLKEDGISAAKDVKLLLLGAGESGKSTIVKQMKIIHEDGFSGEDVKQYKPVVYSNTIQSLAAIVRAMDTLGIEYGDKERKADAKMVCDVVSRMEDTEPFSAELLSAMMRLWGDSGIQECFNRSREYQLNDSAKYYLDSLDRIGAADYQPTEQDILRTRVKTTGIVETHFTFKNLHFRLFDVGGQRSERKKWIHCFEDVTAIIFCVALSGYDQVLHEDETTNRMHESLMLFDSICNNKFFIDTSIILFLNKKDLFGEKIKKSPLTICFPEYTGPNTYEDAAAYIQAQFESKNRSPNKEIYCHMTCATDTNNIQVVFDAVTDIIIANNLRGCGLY
RGS4-Gao reg: modulates binding of RGS4 to human Galphao; binding response (% of control), % at 10 µM; P09471; Multiplexed bead flow cytometry; actives lie on both sides; 0.33% of 220,000 active; AID 1415; in the data active = binding response below about 49% or above about 150%; inactive = in between;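 also: fluorescent Galphao activated with aluminum fluoride binding bead-coupled RGS4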
RGS8-Gao: regulators of human RGS8-Galphao interaction; response (percent of control binding), % at 10 µM; P09471; AID 1423; multiplexed bead flow cytometry, RGS8-Galphao binding; actives lie on both sides; 0.34% of 220,000 active; in the data active = response below about 60% or above about 140%; inactive = in between;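 also: Galphao activated as the GDP aluminium fluoride complex binding bead-coupled RGS8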
RGS16-Gao HTS: modulates binding between human RGS16 and Galphao; 0.38% of 220,000 active; bead-based flow cytometry RGS16-Galphao binding, fluorescence; actives lie on both sides; AID 1441; O15492+P09471; binding response (% of control), % at 10 µM;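 also: Galphao activated by GDP with aluminum fluoride before binding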
GSH bead fluor: GSH bead compound fluorescence profile; GSH beads flow cytometry, compound fluorescence 488/530 nm; hits give high values; fluorescence (KMESF) at 10 µM; 0.25% of 190,000 active; AID 1776; in the data active = fluorescence above about 89;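 also: glutathione beads carrying GST-tagged Bcl family fusion proteins plus one bare bead set; values are compound well signal with DMSO vehicle wells as background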
Avidin bead fluor: avidin bead compound fluorescence profile. Avidin beads, compound fluorescence 488/530 nm, flow cytometry; hits give high values. fluorescence (KMESF) at 10 µM. 0.38% of 220,000 active; in the data active = fluorescence above about 47
RGS4-Gao HTS: modulates binding between human RGS4 and Galphao; RGS4–Galpha-o binding response, % at 10 µM; shares compounds with RGS16-Gao HTS; AID 1504; multiplexed bead flow cytometry, RGS–Galpha-o binding; 99% of 1,600 active;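 also: fluorescently labeled Galpha-o bound to GDP with aluminium fluoride binding biotinylated RGS beads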
Biotin-avidin: counter-screen: compounds disrupting biotin binding to avidin beads; shares compounds with RGS16-Gao HTS; streptavidin beads, fluorescein-biotin binding, flow cytometry; inhibition, % at 10 µM; 1,700 tested, under 10 active;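 active = inhibition above 50%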;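 also: median green fluorescence of gated singlet beads compared with DMSO control wells; 0% = DMSO wells and 100% = complete loss of bead fluorescence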
RGS8-Gao confirm: confirmation of regulators of human RGS8-Galphao interaction. shares compounds with RGS16-Gao HTS. binding response (% of control), % at 10 µM. 3% of 1,700 active. bead-based flow cytometry RGS8-Galphao binding, fluorescence; actives lie on both sides; in the data active = binding response below about 72% or above about 130%; inactive = in between;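 also: Galphao activated as GDP AlF4 complex before binding bead RGS8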
RGS7-Gao single: confirmation of regulators of human RGS7-Galphao interaction; shares compounds with RGS16-Gao HTS; bead-based flow cytometry RGS7-Galphao binding; actives lie on both sides; response (percent of control binding), % at 10 µM; 7.8% of 1,700 active; in the data active = response below about 75% or above about 130%; inactive = in between;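 also: fluorescent Galphao activated with GDP and aluminum fluoride binding bead-coupled RGS7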
RGS16-Gao single: confirmation of regulators of human RGS16-Galphao interaction | response (% of control binding), % at 10 µM | 4% of 1,700 active | bead-based flow cytometry, RGS16-Galphao binding; actives lie on both sides | shares compounds with RGS16-Gao HTS; in the data active = response below about 74% or above about 130%; inactive = in between;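 also: Galphao activated as the GDP aluminium fluoride complex binding bead-coupled RGS16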
RGS4-Gao confirm: confirmation of regulators of human RGS4-Galphao interaction; shares compounds with RGS16-Gao HTS; RGS4-Galphao binding, multiplexed bead flow cytometry; actives lie on both sides; binding response (% of control), % at 10 µM; 4% of 1,700 active; AID 1840; in the data active = binding response below about 74% or above about 130%; inactive = in between
RGS19-Gao conf: confirmation of regulators of human RGS19-Galphao interaction; shares compounds with RGS16-Gao HTS; bead-based flow cytometry RGS19-Galphao binding; actives lie on both sides; response (percent of control binding), % at 10 µM; 5% of 1,700 active; AID 1841; in the data active = response below about 50% or above about 160%; inactive = in between;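 also: 100% = no compound control and 0% = blank background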
Target sequence (P09471 whole entry, looked up): as above
Target sequence (P49795 whole entry, looked up): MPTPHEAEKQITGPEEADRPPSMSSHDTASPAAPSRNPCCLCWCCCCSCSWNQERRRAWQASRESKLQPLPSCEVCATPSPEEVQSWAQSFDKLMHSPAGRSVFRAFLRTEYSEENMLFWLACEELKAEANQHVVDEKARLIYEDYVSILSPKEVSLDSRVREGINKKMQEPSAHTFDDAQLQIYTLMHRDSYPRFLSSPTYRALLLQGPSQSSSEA
Numbers without * were called inactive; [ ] = remark or other dose. Rows were chosen to be rich in hits. Some 1.2% of all compounds tested hit in one or more screens of this group. Unless noted, no rule for the calls is given here.

Screening Cc1cccc(N(C(=O)Nc2ccc(Cl)cc2)C2=NCC(C)S2)n1 (stereo unspecified) returned RGS7-Gao reg 95, RGS4-Gao reg 98, RGS8-Gao 99, RGS16-Gao HTS 97, GSH bead fluor 9 and Avidin bead fluor 10.
Screening O=C(CSc1nnc(-c2ccc(F)cc2)o1)Nc1ccc(S(=O)(=O)N2CCCC2)cc1 returned RGS7-Gao reg 101, RGS4-Gao reg 103, RGS8-Gao 102, RGS16-Gao HTS 108, GSH bead fluor 5 and Avidin bead fluor 6.
Screening COc1ccccc1NCC(=O)N/N=C(\C)c1cccs1 returned RGS7-Gao reg 100, RGS4-Gao reg 101, RGS8-Gao 101, RGS16-Gao HTS 102, GSH bead fluor 24 and Avidin bead fluor 8.
COc1ccc(/C=C2\SC(=NCc3ccccc3)N(Cc3ccccc3)C2=O)cc1OC was read as RGS7-Gao reg 121, RGS4-Gao reg 123, RGS8-Gao 117, RGS16-Gao HTS 122, GSH bead fluor 32 and Avidin bead fluor 6.
CN(C)c1ccc(/C=N/NC(=O)CN(c2cccc(Cl)c2)S(C)(=O)=O)cc1Br was read as RGS7-Gao reg 104, RGS4-Gao reg 108, RGS8-Gao 97, RGS16-Gao HTS 72, GSH bead fluor 29 and Avidin bead fluor 1.
`Cc1nnc(-c2cnn(-c3ccccc3)c2N)n1Cc1cccc(C(F)(F)F)c1` gave RGS7-Gao reg 103, RGS4-Gao reg 106, RGS8-Gao 104, RGS16-Gao HTS 105, GSH bead fluor 12 and Avidin bead fluor 17.
For COC(=O)c1ccccc1NS(=O)(=O)c1ccc(F)cc1 the results were RGS7-Gao reg 101, RGS4-Gao reg 99, RGS8-Gao 100, RGS16-Gao HTS 104, GSH bead fluor 29 and Avidin bead fluor 22.
For O=C(OCCN1C(=O)c2ccccc2C1=O)c1cccs1 the results were RGS7-Gao reg 126, RGS4-Gao reg 130, RGS8-Gao 140, RGS16-Gao HTS active, GSH bead fluor 16, Avidin bead fluor 6 and RGS4-Gao HTS 130*.
`Nc1[nH]nc2nc(N3CCCC3)nc(-c3ccccc3)c12` gave RGS7-Gao reg 96, RGS4-Gao reg 98, RGS8-Gao 100, RGS16-Gao HTS 102, GSH bead fluor 33 and Avidin bead fluor 3.
`CC(C)C(=O)NC(NC1CCS(=O)(=O)C1)C(Cl)(Cl)Cl` (stereo unspecified) gave RGS7-Gao reg 113, RGS4-Gao reg 100, RGS8-Gao 110, RGS16-Gao HTS 107, GSH bead fluor 21 and Avidin bead fluor 14.
For CN1CCN(CC(=O)Nc2cc(N(C)C)nc3ccccc23)CC1 the results were RGS7-Gao reg inconclusive, RGS4-Gao reg 100, RGS8-Gao 98, RGS16-Gao HTS 104, GSH bead fluor 20 and Avidin bead fluor 10.
`Cc1ccc(/C=C/C(=O)NCc2ccc(S(N)(=O)=O)cc2)o1` gave RGS7-Gao reg 100, RGS4-Gao reg 94, RGS8-Gao 86, RGS16-Gao HTS 77, GSH bead fluor 9 and Avidin bead fluor 16.
`S=C1NCN(Cc2cccnc2)CN1c1cccc2ccccc12` gave RGS7-Gao reg inconclusive, RGS4-Gao reg 26*, RGS8-Gao 44*, RGS16-Gao HTS 26, Avidin bead fluor 1, Biotin-avidin -1, RGS8-Gao confirm 98, RGS7-Gao single 90, RGS16-Gao single 97, RGS4-Gao confirm 98 and RGS19-Gao conf 92.
CCCCCOc1ccc(CSC(=N)N)cc1[N+](=O)[O-] was read as RGS7-Gao reg 49*, RGS4-Gao reg 42*, RGS8-Gao 65, RGS16-Gao HTS 43, GSH bead fluor 9, Avidin bead fluor 16, Biotin-avidin 0, RGS8-Gao confirm 106, RGS7-Gao single 109, RGS16-Gao single 106, RGS4-Gao confirm 105 and RGS19-Gao conf 107.
Cn1c(SCC(=O)N2CCCC2=O)nc2ccccc21 was read as RGS7-Gao reg inconclusive, RGS4-Gao reg 19*, RGS8-Gao 13*, RGS16-Gao HTS 9.5*, GSH bead fluor 11, Avidin bead fluor 0, Biotin-avidin 0, RGS8-Gao confirm 97, RGS7-Gao single 95, RGS16-Gao single 96, RGS4-Gao confirm 95 and RGS19-Gao conf 96.
For COC(=O)c1ccc(C(=O)OC)c(NC(=S)N2CCC(C)CC2)c1 the results were RGS7-Gao reg 100, RGS4-Gao reg 101, RGS8-Gao 102, RGS16-Gao HTS 110, GSH bead fluor 17 and Avidin bead fluor 4.
O=C(N/N=C/c1cn(-c2ccccc2)nc1-c1cccnc1)c1cccnc1 was read as RGS7-Gao reg 174*[activator], RGS4-Gao reg 112, RGS8-Gao 103, RGS16-Gao HTS 104, GSH bead fluor 11, Avidin bead fluor 62*, RGS4-Gao HTS 112*, Biotin-avidin 1, RGS8-Gao confirm 100, RGS7-Gao single 105, RGS16-Gao single 103, RGS4-Gao confirm 101 and RGS19-Gao conf 107.
For CC(=O)COC(=O)CNC(=O)c1ccc(Br)cc1 the results were RGS7-Gao reg 137, RGS4-Gao reg 138, RGS8-Gao 167*[activator], GSH bead fluor 33, Avidin bead fluor 2 and RGS4-Gao HTS 138*.
